Measurements from PubChem BioAssay AID430 (Sanford-Burnham Center for Chemical Genomics, 2006).
Among all 63,000 compounds or so, about 1,100 (1.7%) were called active. The entries come from a sample that favours actives as a whole. Measured potencies and affinities stand elsewhere. Values without a mark were called inactive. Cut-off read from the data, not from the text of the source: active = cytotoxicity above about 50%; inactive = the rest.

Assay: cytotoxicity in HPDE-C7 cells, cell-based, fluorescence, HTS (AID 430);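 note: cells exposed to compound for 48 hours before viability readout; 0% = vehicle and 100% = reference cytotoxic drug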
Settings: HPDE-C7 pancreatic duct cells viability, at 10 µM, stronger effect = higher value

Row | Compound | cytotoxicity
1 | CCOC(=O)CC(=O)Nc1nc2ccccc2s1 | 1.7%
2 | COc1ccc(CCNS(=O)(=O)c2cccc(S(=O)(=O)N3CCCC3)c2)cc1OC | -3.9%
3 | CCOc1ccc(N=C(NC#N)SC)cc1 | -2.8%
4 | Cc1ccc2cc3c(nc2c1)N(Cc1ccco1)CC3 | -15.5%
5 | COc1ccc2[nH]c3c(N4CCN(Cc5ccc6c(c5)OCO6)CC4)ncnc3c2c1 | 50.6% (active)
6 | CCOC(=O)CC(=O)CSC1=C(C#N)C(c2ccccc2OC)CC(=O)N1 (stereo not given) | 43.6%
7 | Fc1cccc(CSc2ncnc3c2oc2ccccc23)c1 | 12.4%
8 | CCOC(=O)C(C)Oc1cccc2c(=O)n(CC(=O)NCc3ccco3)ccc12 (stereo not given) | 65.7% (active)
9 | Cc1ccc2nc3c(cc2c1)CN(Cc1ccco1)C(=NCC1CCCO1)S3 (stereo not given) | -19.9%
10 | Cc1nc2c(c(=O)n1CCC1=CCCCC1)c1nc3ccccc3nc1n2/N=C/c1ccco1 | 63.7% (active)
11 | O=C(COC(=O)C1COc2ccccc2O1)NC(=O)NC1CCCC1 (stereo not given) | -11.8%
12 | O=S(=O)(c1ccccc1)c1nc(-c2ccccc2)oc1NCc1cccnc1 | -3.2%
13 | COCCOC(=O)C1=C(C)NC(SCC(=O)NC(C)(C)C)=C(C#N)C1c1ccco1 (stereo not given) | 10.7%
14 | O=C(Nc1c2c(nn1-c1ccc(F)cc1)CSC2)c1ccc(S(=O)(=O)N2CCOCC2)cc1 | -9.4%
15 | CC(=O)Nc1ccc(S(=O)(=O)NCc2cn3c(C)csc3n2)cc1 | 10.5%
16 | Cc1ccc(Nc2nc(CSc3nnnn3-c3ccccc3)cc(=O)[nH]2)cc1 | 12%
17 | COC(=O)c1[nH]c2c(c1C)C(=O)CC(c1ccc(C)cc1)C2 (stereo not given) | 1.7%
18 | CN(C)CC(C(=O)c1ccccc1)c1ccccc1 (stereo not given) | 103% (active)
19 | O=C(O)C1CCCN(S(=O)(=O)c2ccc(F)cc2)C1 (stereo not given) | -13.4%
20 | COc1ccc(C(=O)Nc2nnc(-c3ccccc3)o2)cc1OC | -9.5%
21 | CCOc1ccc(C(=O)N2CCc3cc(OC)c(OC)cc3C2)cc1OCC | 18.6%
22 | COc1ccc(C(C)=O)c2c(O)cccc12 | 9.1%
23 | c1ccc(CN2CCN(c3ncccn3)CC2)nc1 | 6%
24 | Cc1ccc(Cn2c(=O)c3ccccc3n3c(CCC(=O)O)nnc23)cc1 | 23%

Row | Compound | cytotoxicity
25 | Cc1ccc2nc(NC3=NCN(Cc4ccc5c(c4)OCO5)CN3)nc(C)c2c1 | 8.3%
26 | COC(=O)Cc1cc(=O)[nH]c(Nc2nc3ccccc3o2)n1 | 7.2%
27 | c1cncc(Nc2nc(-c3ccncc3)cs2)c1 | -3.1%
28 | Cc1cc(C(=O)N2CCN(c3ncccn3)CC2)c(C)o1 | 2.2%
29 | CC1(C)CC(n2c(NCCO)nc3c(c2=O)C2(CCCC2)Cc2ccccc2-3)CCO1 (stereo not given) | 56.4% (active)
30 | O=C(c1cc(S(=O)(=O)N2CCCCC2)c(Cl)cc1N1CCOCC1)N1CCOCC1 | -5.8%
31 | C(=N\n1cnnc1)/c1cn(-c2cccs2)nc1-c1ccccc1 | -5.7%
32 | c1coc(-c2nnc(NC3=NCCC3)o2)c1 | 7.5%
33 | N#Cc1nc(-c2ccc(OCc3ccccc3)cc2)oc1NCc1cccnc1 | 0.6%
34 | CCN(CC)c1ccc2c(C)c(-c3ccc(N)cc3)c(=O)oc2c1 | 11%
35 | COc1nc(Nc2nc3ccccc3c(=O)[nH]2)nc2ccc(C)cc12 | 86.7% (active)
36 | Cc1ccc(NC(=O)Cn2c(C)cc(C)c(C#N)c2=O)c(Cl)c1 | -6.5%
37 | COC(=O)c1ccccc1S(=O)(=O)N(Cc1cc2ccc(OC)cc2[nH]c1=O)CC1CCCO1 (stereo not given) | -2%
38 | COC(=O)c1ccc2c(=O)n(CCC3=CCCCC3)c(SCC(=O)N3CCCC3)nc2c1 | -13.9%
39 | CC(=O)N1c2c(cc(Br)cc2S(=O)(=O)NCC2COc3ccccc3O2)CC1C (stereo not given) | 13.1%
40 | COc1ccccc1NC(=O)CN1CCN(Cc2ccccc2)CC1 | 3%
41 | CCOC(=O)CNS(=O)(=O)CCN1C(=O)c2ccccc2C1=O | -14.2%
42 | Cc1ccc(C(=O)c2coc3ccc(O)c(CN4CCN(C)CC4)c23)cc1 | -5.9%
43 | CCOC(=O)C1CCN(C(=O)CN(Cc2ccc(Cl)cc2)S(C)(=O)=O)CC1 | -1%
44 | C=CCN(CC=C)S(=O)(=O)c1ccc2nsnc2c1 | -6.7%
45 | CCn1c(NC2CCCCC2)nc2ccccc21 | 7.5%
46 | CCN(c1cccc(C)c1)S(=O)(=O)c1ccc2c(c1)CCN2C(C)=O | 46.6%
47 | COc1ccc(-n2nnnc2S(=O)(=O)CC(=O)N2CCCCC2)cc1 | 76.4% (active)
48 | COc1ccc(-c2nc(N)ncc2Oc2ccccc2Br)c(O)c1 | -2.2%

Row | Compound | cytotoxicity
49 | COc1cc(C(=O)Nc2cccc(-c3nncn3C)c2)cc(OC)c1OC | -13.4%
50 | Cc1cc2n(n1)C(c1ccc(O)cc1)Nc1ccccc1-2 (stereo not given) | 7.9%
51 | Cn1c(N)c(C(=O)CSc2nc3ccccc3n2-c2ccccc2)c(=O)n(C)c1=O | 106% (active)
52 | Cn1c(CCCOc2ccc(Cl)cc2Cl)nnc1SCC(=O)Nc1nccs1 | 1%
53 | O=C(c1ccco1)N1CCN(c2c(-c3ccccc3)c3cc(Cl)ccc3[nH]c2=O)CC1 | 83.6% (active)
54 | Cc1ccc(-n2nnc3c(=O)n(Cc4cccc(C)c4)cnc32)cc1 | 0.4%
55 | COc1cc2nc(-c3cccs3)oc(=O)c2cc1OC | 16.9%
56 | CN(CC(=O)NCc1cccs1)S(=O)(=O)c1cccc2cccnc12 | -9.8%
57 | CC1=C(C(=O)Nc2ccccn2)C(c2ccc(F)cc2)n2ncnc2N1 (stereo not given) | -6%
58 | CCCNC(=O)c1[nH]c(C)c(C(C)=O)c1C | 2%
59 | Fc1ccc2[nH]c3c(N4CCN(Cc5ccc6c(c5)OCO6)CC4)ncnc3c2c1 | 89.3% (active)
60 | CC(=O)c1cnc2cc(-c3ccccc3)nn2c1C | -20.8%
61 | CCN1C(=O)C2(C(C#N)=C(N)Oc3c2c(C)nn3-c2ccccc2)c2ccccc21 (stereo not given) | -16%
62 | O=C(c1ccc(Cl)cc1)C1CCN(C(=O)NC2CCCCC2)CC1 | -11.6%
63 | O=C(Cc1cn2ccsc2n1)Nc1nc2c(s1)CCCC2 | 6.8%
64 | CN(C)S(=O)(=O)c1ccc(C(=O)Nc2ccccn2)cc1 | 0.8%
65 | CCOC(=O)CN(Cc1ccccc1)S(=O)(=O)c1ccc(NC(C)=O)cc1 | -2.7%
66 | O=C(O)c1ccc(NS(=O)(=O)c2ccc3c(c2)OCCO3)cc1 | 0.3%
67 | Cc1cc2cc(CCNC(=O)CC(C)C)c(=O)[nH]c2cc1C | 3.7%
68 | C=CCn1c(O)c(C2=c3ccccc3=NC2=O)s/c1=N/c1nccs1 | -2.6%
69 | COc1ccccc1N1C(=O)C2C3C=CC(C3)C2C1=O (stereo not given) | -6%
70 | Cc1cccc(-c2nnc(NC(=O)c3ccc(Cl)cc3)o2)c1 | 79.5% (active)
71 | CCOC(=O)N1CCN(Cc2cc(=O)oc3ccc4ccccc4c23)CC1 | 14.3%
72 | CCOC(=O)CSc1nnc([C@H](CC(C)C)NC(=O)OC(C)(C)C)o1 | 1.4%

Row | Compound | cytotoxicity
73 | COCCn1c(N)c(C(=O)NCC2CCCO2)c2nc3ccccc3nc21 (stereo not given) | 11.4%
74 | Cc1ccc(S(=O)(=O)N2CCN(C(=O)CSc3nc4ccccc4o3)C2)cc1 | -14.7%
75 | Cc1ccc(Nc2oc(C)nc2C#N)cc1 | 2.5%
76 | COc1ccc(CNC(=O)C2CC(c3ccc(F)cc3)=NO2)cc1 (stereo not given) | 1%
77 | CN(CCc1ccccn1)Cc1ccc(Cl)cc1 | -13.4%
78 | OC1CCCN(Cc2ccc3c(c2)Cc2ccccc2-3)C1 (stereo not given) | -0.6%
79 | C=CCSC1=C(C#N)C(c2ccccc2Cl)CC(=O)N1 (stereo not given) | -33.8%
80 | O=C(NC1CCCCC1)c1ccc(S(=O)(=O)NCc2ccco2)cc1 | -1.9%
81 | O=C(NC1CCc2ccccc21)C1CCN(S(=O)(=O)c2ccc(-n3cnnn3)cc2)CC1 (stereo not given) | -11%
82 | CCOC(=O)C1=C(CSc2nc3c(cc2C#N)CN(C)CC3)OC(N)=C(C#N)C1c1ccccc1 (stereo not given) | 3.4%
83 | O=S(=O)(Nc1ccc2c(c1)OCCO2)c1cccc2cccnc12 | -0.7%
84 | COc1ccc(-c2nnc(NC(=O)c3ccc(S(=O)(=O)N4CCc5ccccc5C4)cc3)o2)cc1 | 40.7%
85 | CCCn1c(SCC(=O)Nc2c(CC)cccc2CC)nnc1C(C)C | -2.4%
86 | CC1(C)Cc2ccccc2-c2nc(NCCO)n(-c3ccccc3)c(=O)c21 | -0.1%
87 | CCOC(=O)c1c(C)oc2c1c(C=NCc1ccccn1)c(O)c1ccccc12 | 91% (active)
88 | Cc1nc2sc3c(c2c2nnc(SCC(=O)NCc4ccco4)n12)CCCC3 | -3.2%
89 | CN(C)c1ccc(-c2nn3c(-c4ccc(Cl)cc4)nnc3s2)cc1 | -15.9%
90 | CCOC(=O)c1sc(NCCNc2nc(C)c(C(=O)OCC)s2)nc1C | -1.3%
91 | COc1ccccc1S(=O)(=O)Cc1ccc(C(=O)N2CCN(c3cccc(Cl)c3)CC2)o1 | 60.8% (active)
92 | CCCCOc1ccc(OCCCC)c2c1NC1(N2)C(=O)N(C(C)=O)c2ccccc21 | 69.8% (active)
93 | Cc1cc(-n2c(SCCC#N)nnc2-c2cccnc2)ccc1Cl | -25%
94 | COc1nc(-c2ccccc2)cc(C(F)(F)F)n1 | -11.8%
95 | O=C(CSc1nc2sc3c(c2c(=O)n1-c1ccccc1)CCCC3)NCc1ccco1 | 85.6% (active)
